High-throughput results: PubChem BioAssay, Pan Lab, Icahn School of Medicine at Mount Sinai
Many of the other results were omitted from the sample, so hits are more common in it than they were.
ROC1-CUL1 inh – inhibitors of human ROC1-CUL1 ubiquitin ligase activity; in vitro K48 di-Ub FRET, acceptor:donor ratio, 45 min; inhibition, % at 10 µM; hit rate 0.6% among 140,000; AID 1347404, 2020; E3 ubiquitin-protein ligase RBX1 (Homo sapiens) + Cullin-1 (Homo sapiens), P62877+Q13616; in the data active = inhibition above about 25%
Target sequence (P62877 whole entry, looked up): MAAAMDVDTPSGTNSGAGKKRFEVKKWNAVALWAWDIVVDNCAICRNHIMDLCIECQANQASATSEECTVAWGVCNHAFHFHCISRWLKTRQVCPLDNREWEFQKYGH
Target sequence (Q13616 whole entry, looked up): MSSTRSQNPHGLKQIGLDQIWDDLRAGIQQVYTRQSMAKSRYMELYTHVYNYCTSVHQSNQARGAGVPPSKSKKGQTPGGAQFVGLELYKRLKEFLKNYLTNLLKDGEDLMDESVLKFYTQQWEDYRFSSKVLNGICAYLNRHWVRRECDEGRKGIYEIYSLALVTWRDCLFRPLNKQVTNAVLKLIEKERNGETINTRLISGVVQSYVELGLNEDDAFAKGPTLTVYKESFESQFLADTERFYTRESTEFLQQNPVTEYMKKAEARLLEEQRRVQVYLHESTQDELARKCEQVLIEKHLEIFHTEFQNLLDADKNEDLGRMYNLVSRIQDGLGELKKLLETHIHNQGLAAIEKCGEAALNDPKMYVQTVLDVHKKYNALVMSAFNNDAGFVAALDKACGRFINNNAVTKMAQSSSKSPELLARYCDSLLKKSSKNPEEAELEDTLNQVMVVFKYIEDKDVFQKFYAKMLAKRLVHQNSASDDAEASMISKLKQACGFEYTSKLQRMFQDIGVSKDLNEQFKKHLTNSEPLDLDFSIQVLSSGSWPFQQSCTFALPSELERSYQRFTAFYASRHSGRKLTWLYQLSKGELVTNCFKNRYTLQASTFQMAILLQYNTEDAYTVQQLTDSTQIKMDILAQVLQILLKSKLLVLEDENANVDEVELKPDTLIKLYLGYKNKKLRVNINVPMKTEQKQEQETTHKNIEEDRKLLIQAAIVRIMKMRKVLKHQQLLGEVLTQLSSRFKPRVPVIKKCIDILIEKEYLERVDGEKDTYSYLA
Numbers without * were called inactive.

SMILES	ROC1-CUL1 inh
C=CCN=C(N)SCc1nc2ccccc2c(=O)[nH]1	36*
O=C1NN(c2ccc(I)cc2)C(=O)/C1=C\c1cccs1	4
COC(=O)C1C(=N)OC2=C(C(=O)CCC2)C1c1cccnc1 (configuration not stated)	4
CCOc1cc(S(=O)(=O)n2ccnc2C)ccc1Cl	-11
Cc1ccc(-n2ncc(C(=O)NCCc3ccsc3)c2C2CCN(C(=O)OC(C)(C)C)CC2)cc1C	-5
CS(=O)(=O)N(CC(=O)N1CCOCC1)c1ccc(Cl)c(Cl)c1	10
CCS(=O)(=O)c1ncc(Cl)c(C(=O)N2CCN(c3cccc(Cl)c3)CC2)n1	0
Cc1ccc(-c2nnc(Nc3ccccc3)c(=Nc3ccccc3)s2)cc1	15
COC(=O)c1ccc(N2NC(=O)/C(=C/c3ccc(-c4ccc(Cl)c(C(=O)O)c4)o3)C2=O)cc1	35*
COc1cc(/C=C2\C(=O)NN(c3ccccc3)C2=O)cc(Br)c1OCCCOc1ccc(C)cc1	11
O=C(NCCN1Cc2ccccc2OC(c2ccsc2)C1)C1CC(=O)N(Cc2ccccn2)C1 (configuration not stated)	5
Cc1cc(C(=O)O)ccc1-n1c(C)ccc1C	99*
CCN(CC1CCN(C2CCN(C)CC2)CC1)C(=O)c1cc(C)[nH]n1	26*
O=C1S/C(=C\c2ccc(Cl)cc2)C(=O)N1Cc1ccccc1	3
Nc1nc(N)nc(-c2cc(Cl)ccc2Cl)n1	-8
Cn1c(CSC(=N)N)c(Br)c(=O)n1-c1ccccc1	4
CCCC(=O)Nc1cccc(Cl)c1	-1
CN(C)/C=C1\C=C2C(=O)c3ccccc3N2C1=O	37*
Cc1ccc(C)c(Cn2c(=O)n(CC3CCC(C(=O)N4CCOCC4)CC3)c(=O)c3sccc32)c1 (configuration not stated)	0
COc1cccc(CNC(=O)C2CCCN(c3nc(C)c4ccc(S(C)(=O)=O)cc4n3)C2)c1 (configuration not stated)	2
CCCCOC(=O)c1cc(-c2ccc(CC3=NC(=S)NC3=O)o2)ccc1Cl	1
COC(=O)c1coc(-c2ccc(C)cc2)c1C(=O)OC	3
CCN(CC)c1ccc(/C=C2\C(=O)N(c3nnc(C)c(=O)[nH]3)N=C2C)cc1	57*
CC1=CC(C)(C)N2C(=O)C(=O)c3cc(OC(=O)C4CCCO4)cc1c32 (configuration not stated)	-5
O=C1C2C(c3ccc(Br)cc3)OC3(C(=O)c4ccccc4C3=O)C2C(=O)N1c1cccc([N+](=O)[O-])c1 (configuration not stated)	59*
SMILES	ROC1-CUL1 inh
Cc1cc(Cl)ccc1NCc1nnc(SCC(=O)N/N=C/c2ccc(N(C)C)cc2)n1-c1ccccc1	10
COc1ccccc1C1CC(=O)NC2=C1C(=O)CCC2 (configuration not stated)	13
CC[n+]1cc(Cl)nc(-c2ccccc2)c1-c1ccccc1	39*
Cc1ccc(/C=C/C(=O)Nc2ccc(Br)cc2F)o1	-5
Cc1ccc(N2C(=O)/C(=C/c3ccc(-c4ccccc4)o3)C(=O)NC2=S)cc1Cl	-2
CCCN1CCN(c2cc3c(cc2F)c(=O)c(S(=O)(=O)c2ccc(Cl)cc2)cn3C)CC1	1
COc1ccc(N2C(=O)/C(=C\c3ccc(O)c(Br)c3)SC2=S)cc1	42*
c1ccc(-c2cc3ccccn3c3cccc2-3)cc1	93*
COc1ccc(/C=C2\COc3ccccc3C2=O)cc1OC	12
CCSc1nnc(NC(=O)c2cc(-c3ccc(C)o3)nc3ccccc23)s1	81*
CN(C)/C=C1/N=C2C=C(c3ccccc3)c3cc(Cl)ccc3N2C1=O	0
CC(=O)n1c(=O)c2cc3ccccc3cc2c(=O)n1C(C)=O	6
CCOC(=O)c1[nH]cnc1C(=O)Nc1ccc(C)cc1	4
Cc1c(C(=O)O)c2c(n1Cc1ccccc1)C(=O)c1ccc(Br)cc1-2	5
Cc1ccc(N2C(=O)/C(=C/c3cc(C)n(-c4ccccc4)c3C)C(=O)N(c3ccccc3)C2=S)cc1C	0
CCn1c(CN2CCCCCC2)n[nH]c1=S	0
Cc1cc(C)n(C(=O)CCC(=O)c2ccccc2)n1	-4
O=C(NCCC1=CCCCC1)c1ccco1	4
CCOc1ccc(/C=C2/C(=O)NN(c3ccc(Cl)cc3)C2=O)cc1OC	-7
Cc1ccc(-c2[nH]nc3c2C(c2ccc(Cl)cc2)C(C#N)C(=N)O3)cc1 (configuration not stated)	-9
CC(C)(C)C(=O)N1CCN(c2ccnc3cc(Cl)ccc23)CC1	7
Cc1ccc(C(=O)NC(=S)Nc2ccc(I)cn2)cc1C	2
COc1cc(/C=C2\C(=O)NN(c3ccccc3)C2=O)cc(Cl)c1OCCCOc1ccccc1	93*
CC1CC(=S)Nc2ccccc2N1C=O (configuration not stated)	-1
O=C(O)COc1ccccc1/C=C1\C(=O)Nc2ccc(Br)cc21	5
SMILES	ROC1-CUL1 inh
O=C1Oc2ccccc2C(=O)C1Sc1ccc(Cl)cc1 (configuration not stated)	-1
Cc1n[nH]c(C)c1C12CC3CC(CC(C3)C1)C2	-13
Cc1ccccc1NC(=O)CN1C(=O)S/C(=C\c2ccc(-c3cc(C(=O)O)ccc3Cl)o2)C1=O	28*
Cc1sc2nc(SCc3ccccc3)n(N)c(=O)c2c1C	-4
Oc1cccc(Nc2nc(N3CCOCC3)c3ccccc3n2)c1	10
O=C(O)CSC1=C(SCC(=O)O)C(=O)C(SCC(=O)O)=C(SCC(=O)O)C1=O	102*
COc1ccc(CNc2c(F)c(F)c3nc4snc(C)c4cc3c2F)cc1	-6
CCOC(=O)c1c(NC(=O)CSc2cn(CCNC(=O)c3ccc(OC)cc3)c3ccccc23)sc2c1CCC2	5
Cc1ccc(N2NC(=O)/C(=C/c3ccc(F)cc3)C2=O)cc1Cl	50*
COC(=O)c1ccc(NS(=O)(=O)c2cc([N+](=O)[O-])ccc2Cl)cc1	-3
COc1ccc(-c2cc(=O)n(-c3ccccc3)[nH]2)cc1OC	1
Cc1ccc(NC(=O)CSc2nc(C)cc(C)n2)cc1	8
COc1cc(/C=C2\C(=O)NN(c3ccccc3)C2=O)cc(Br)c1OCc1ccc(C)cc1	8
CSc1nc2nc(C)c(Cc3cccc4ccccc34)c(=O)n2[nH]1	0
COc1ccc(S(=O)(=O)Nc2ccc(-c3cn4c(C)csc4n3)cc2)cc1	2
CC1(C)CNC(=O)C=C(c2ccccc2)C1	-1
COc1cc(CNC(C)(C)C)ccc1OCC(O)CN1CCCC1 (configuration not stated)	99*
